Bioassay records (PubChem BioAssay)
Shown are actives, neighbours in structure and some others; about 3% of the full set was active somewhere.
EWS-Fli block = EWS/Fli-driven NR0B1 reporter inhibitors, primary screen, A673 cells, NR0B1 luciferase, luminescence, MLPCN library; AID 651661, 2012; viability-normalised; inhibition, % at 12.6 µM; hit rate 0.67% among 350,000;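 active = mean inhibition of at least 50% after viability correction, with every replicate also passing that limit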;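 note: firefly luciferase signal divided by Alamar Blue viability fluorescence both relative to DMSO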
Peg3 prom inh-1 = Peg3 promoter-driven luciferase inhibitors, primary screen, cell-based, HeLa, luciferase luminescence. hit rate 1.7% among 360,000. AID 588405, 2011. HeLa PEG-Prom luciferase reporter, overnight. inhibition, % at 20 µM;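 active = inhibition of at least 50% at 20 µM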
ABHD5 PLIN5 PPI = ABHD5-PLIN5 interaction inhibitors, primary screen, cell lysate, split luciferase complementation, luminescence. inhibition, % at 4 µM. Perilipin-5 (Homo sapiens) + 1-acylglycerol-3-phosphate O-acyltransferase ABHD5 (Homo …. hit rate 0.78% among 360,000. AID 602281, 2012. Split G. princeps luciferase complementation, 4 h;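 active = inhibition above the mean inhibition across every tested compound plus 3 SD, cut at about 22% in these data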;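 note: 0% = DMSO only wells and the 100% control is not disclosed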
Target sequence (Q00G26 whole entry, looked up): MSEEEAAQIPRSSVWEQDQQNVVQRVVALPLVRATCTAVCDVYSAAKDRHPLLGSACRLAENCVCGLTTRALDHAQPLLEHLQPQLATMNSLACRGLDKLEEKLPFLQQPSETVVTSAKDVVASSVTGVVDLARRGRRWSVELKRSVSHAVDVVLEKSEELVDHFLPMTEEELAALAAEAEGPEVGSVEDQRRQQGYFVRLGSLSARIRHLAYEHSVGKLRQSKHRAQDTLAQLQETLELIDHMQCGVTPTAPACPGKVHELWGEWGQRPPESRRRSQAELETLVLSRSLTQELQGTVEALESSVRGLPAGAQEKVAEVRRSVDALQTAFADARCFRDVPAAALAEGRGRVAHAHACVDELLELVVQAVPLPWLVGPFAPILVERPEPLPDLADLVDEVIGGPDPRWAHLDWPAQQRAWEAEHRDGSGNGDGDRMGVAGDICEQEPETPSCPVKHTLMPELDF
Target sequence (Q8WTS1 whole entry, looked up): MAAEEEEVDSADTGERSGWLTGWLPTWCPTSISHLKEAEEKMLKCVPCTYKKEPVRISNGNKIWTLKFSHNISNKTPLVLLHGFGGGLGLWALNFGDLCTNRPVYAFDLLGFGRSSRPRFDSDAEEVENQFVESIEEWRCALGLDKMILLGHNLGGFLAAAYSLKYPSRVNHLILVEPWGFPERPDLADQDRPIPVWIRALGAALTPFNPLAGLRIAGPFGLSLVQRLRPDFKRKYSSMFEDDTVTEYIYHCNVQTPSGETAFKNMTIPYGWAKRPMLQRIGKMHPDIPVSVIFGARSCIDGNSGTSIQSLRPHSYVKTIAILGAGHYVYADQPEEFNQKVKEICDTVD
Shn3 inh set2 = reduction of Shn3 3'UTR firefly luciferase signal, primary screen, Schnurri-3 inhibitor project, cell-based, Clone20 osteoblasts, set 2. Clone20 osteoblast Shn3 3'UTR firefly luciferase, 24 h. inhibition, % at 12.5 µM. hit rate 0.52% among 360,000. AID 588674, 2011;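 active = mean inhibition of at least 75% with every replicate also reaching 75%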;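 note: 0% = median of neutral control wells and 100% = pilot-screen positive control compound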
PAX8 reporter = inhibitors of PAX8-driven TPO luciferase reporter, primary screen, RMG-I cells, single concentration; SteadyGlo, 24 h; inhibition, % at 12.6 µM; hit rate 1.2% among 360,000; AID 652154, 2013;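 active = mean replicate inhibition at least 60% with every replicate also reaching 60%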;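 note: luciferase light reporting Pax8 driven TPO promoter activity; plate controls were median of neutral control wells for no effect and mitoxantrone controls for full effect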
TRPM1 prom inh = inhibitors of MITF-dependent TRPM1 promoter reporter, primary screen, cell-based, SK-MEL-5, single point, luciferase; SK-MEL-5 TRPM1 promoter luciferase, 24 h; inhibition, % at 12.5 µM; hit rate 0.83% among 330,000; AID 488899, 2010;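 active = mean inhibition across replicates of 60% or more, whatever share of single replicates reaches that level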
Peg3 prom inh-2 = Peg3 promoter reporter inhibitors, retest, confirmation, cell-based, HeLa, luciferase reporter, single concentration; shares compounds with Peg3 prom inh-1; HeLa PEG-Prom luciferase reporter, luminescence, overnight; inhibition, % at 20 µM; hit rate 84% among 1,300;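 active = at 20 µM dose, 40% or more inhibition averaged across four replicates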
* = called active by the depositor; x = not tested or not shown.

SMILES	EWS-Fli block	Peg3 prom inh-1	ABHD5 PLIN5 PPI	Shn3 inh set2	PAX8 reporter	TRPM1 prom inh	Peg3 prom inh-2
Cc1cc(/C=N/Nc2ncnc(N)c2[N+](=O)[O-])c(C)n1-c1ccccc1	83*	92*	7	53	62*	81*	84*
CN(C)CCNc1ncnc2c1sc1nc(N3CCOCC3)c3c(c12)CC(C)(C)SC3	x	81*	3	6	48	77*	94*
O=C(Nc1cccc(NC(=O)c2cccc([N+](=O)[O-])c2)n1)c1cccc([N+](=O)[O-])c1	16	3	4	2	-13	-2	x
OC(CNC1CCCC1)COc1ccc(-c2ccccc2)cc1 (stereo not given)	7	-4	3	3	-16	-1	x
O=C(O)c1ccc(N/N=C/c2ccc(OC(=O)c3ccccc3Cl)cc2)cc1	-54	64*	-2	-17	28	12	58*
CC(C)NC(=O)N(C)C[C@H]1Oc2c(NS(=O)(=O)c3ccc(F)cc3)cccc2C(=O)N([C@@H](C)CO)C[C@@H]1C	-11	x	x	x	-2	x	x
C[C@H]1CN([C@@H](C)CO)C(=O)Cc2cc(NS(=O)(=O)c3ccccc3)ccc2O[C@H]1CN(C)S(C)(=O)=O	-11	x	x	x	2	x	x
C=CCOC(=O)[C@H]1[C@@H]2C(=O)O[C@@H](c3ccccc3)[C@@H](c3ccccc3)N2[C@@H](c2ccc(OCCOC(=O)[C@@H]3C[C@@H]4C(=O)N[C@@H](CC(C)C)C(=O)N4[C@@H]3c3cccc(OCCO)c3)cc2)[C@]12C(=O)Nc1ccccc12	-2	x	x	x	3	x	x
COc1cc(C(=O)Nc2ccc3oc(-c4cccnc4)nc3c2)cc(OC)c1OC	-7	52*	-7	14	-16	-5	43*
Cc1cc(Nc2ccccc2Cl)nc(-c2ccccc2O)n1	10	1	-7	1	-10	17	x
OC[C@@H]1[C@@H](c2ccc(Cl)cc2)C(c2cccc(Cl)c2)=NN1c1ccccc1	-3	54*	-13	14	17	-4	65*
O=C(C[C@H]1C[C@H]2c3cc(NC(=O)c4ccc5c(c4)OCO5)ccc3O[C@H]2[C@@H](CO)O1)NCCN1CCCCC1	-25	x	x	x	-10	x	x
COc1ccc(CCn2c(=N)c(C(=O)NC3CCCC3)cc3c(=O)n4cccc(C)c4nc32)cc1	x	99*	5	11	5	12	64*
COCCn1c(C)cc(C(=O)CSc2nnc3ccccn23)c1C	63*	64*	-4	37	32	59	54*
Cc1ccc2sc(N(CCCN(C)C)C(=O)c3ccc(S(=O)(=O)N(C)C4CCCCC4)cc3)nc2c1C	52	104*	9	0	29	77*	100*
COc1ccc(N(C(=O)CCl)C(C(=O)NC2CCCCC2)c2cccnc2)cc1 (stereo not given)	x	100*	8	9	113*	87*	99*
CN(C)S(=O)(=O)c1ccc(C(=O)NCCOc2ccccc2)cc1	x	-192	0	-64	-136	-58	x
CCOc1cccc(-c2c(C(=O)N/N=C(\C)c3ccccn3)nnn2-c2nonc2N)c1	x	74*	0	94*	69*	61*	64*
Cc1ccccc1-c1nc(-c2ccccn2)no1	83*	63*	4	40	73*	74*	58*
COc1ccc(NC(=O)c2cc(-c3ccccn3)nc3ccccc23)cc1S(=O)(=O)N(C)C	6	61*	-1	33	39	14	54*
Cc1ccc(NC(=O)C[n+]2cc(-c3ccc(C)cc3)n3c2CCC3)cc1	10	-3	8	-10	13	16	x
COC(=O)[C@@H]1[C@@H](CO)[C@@H]2Cn3c(ccc(C4=CCCC4)c3=O)[C@@H]2N1Cc1ccccn1	-4	x	x	x	10	x	x
CCc1ccc(-c2cc3c(=O)n(CC(=O)NCCCN4CCC(Cc5ccccc5)CC4)nc(C)n3n2)cc1	3	100*	10	79	-4	96*	98*
C[C@H]1CCCCO[C@H](CN(C)C(=O)c2ccccc2)[C@@H](C)CN([C@@H](C)CO)C(=O)c2cc(NS(C)(=O)=O)ccc2O1	-3	x	x	x	-18	x	x
